Test results reported in the supplement of paper PMC11732987, “Enantioselective OTUD7B fragment discovery through chemoproteomics screening and high-throughput optimisation” (Communications Chemistry, 2025).
Unmarked numbers belong to inactive results.

What was measured:
Assay in all cases: log2 ratio of Biotin-Ahx-Ub-VS probe labelling (fragment/DMSO); higher = less target engagement (more negative = stronger competition), active = hit call of the paper (q ≤ 0.05, log2 ratio ≤ -1)
Conditions in all cases: compound concentration: 200 uM; treatment time: 3 h
UniProt O00507 = biological target: UniProt O00507
Sequence of UniProt O00507 (O00507 whole entry, the tested form may be a part): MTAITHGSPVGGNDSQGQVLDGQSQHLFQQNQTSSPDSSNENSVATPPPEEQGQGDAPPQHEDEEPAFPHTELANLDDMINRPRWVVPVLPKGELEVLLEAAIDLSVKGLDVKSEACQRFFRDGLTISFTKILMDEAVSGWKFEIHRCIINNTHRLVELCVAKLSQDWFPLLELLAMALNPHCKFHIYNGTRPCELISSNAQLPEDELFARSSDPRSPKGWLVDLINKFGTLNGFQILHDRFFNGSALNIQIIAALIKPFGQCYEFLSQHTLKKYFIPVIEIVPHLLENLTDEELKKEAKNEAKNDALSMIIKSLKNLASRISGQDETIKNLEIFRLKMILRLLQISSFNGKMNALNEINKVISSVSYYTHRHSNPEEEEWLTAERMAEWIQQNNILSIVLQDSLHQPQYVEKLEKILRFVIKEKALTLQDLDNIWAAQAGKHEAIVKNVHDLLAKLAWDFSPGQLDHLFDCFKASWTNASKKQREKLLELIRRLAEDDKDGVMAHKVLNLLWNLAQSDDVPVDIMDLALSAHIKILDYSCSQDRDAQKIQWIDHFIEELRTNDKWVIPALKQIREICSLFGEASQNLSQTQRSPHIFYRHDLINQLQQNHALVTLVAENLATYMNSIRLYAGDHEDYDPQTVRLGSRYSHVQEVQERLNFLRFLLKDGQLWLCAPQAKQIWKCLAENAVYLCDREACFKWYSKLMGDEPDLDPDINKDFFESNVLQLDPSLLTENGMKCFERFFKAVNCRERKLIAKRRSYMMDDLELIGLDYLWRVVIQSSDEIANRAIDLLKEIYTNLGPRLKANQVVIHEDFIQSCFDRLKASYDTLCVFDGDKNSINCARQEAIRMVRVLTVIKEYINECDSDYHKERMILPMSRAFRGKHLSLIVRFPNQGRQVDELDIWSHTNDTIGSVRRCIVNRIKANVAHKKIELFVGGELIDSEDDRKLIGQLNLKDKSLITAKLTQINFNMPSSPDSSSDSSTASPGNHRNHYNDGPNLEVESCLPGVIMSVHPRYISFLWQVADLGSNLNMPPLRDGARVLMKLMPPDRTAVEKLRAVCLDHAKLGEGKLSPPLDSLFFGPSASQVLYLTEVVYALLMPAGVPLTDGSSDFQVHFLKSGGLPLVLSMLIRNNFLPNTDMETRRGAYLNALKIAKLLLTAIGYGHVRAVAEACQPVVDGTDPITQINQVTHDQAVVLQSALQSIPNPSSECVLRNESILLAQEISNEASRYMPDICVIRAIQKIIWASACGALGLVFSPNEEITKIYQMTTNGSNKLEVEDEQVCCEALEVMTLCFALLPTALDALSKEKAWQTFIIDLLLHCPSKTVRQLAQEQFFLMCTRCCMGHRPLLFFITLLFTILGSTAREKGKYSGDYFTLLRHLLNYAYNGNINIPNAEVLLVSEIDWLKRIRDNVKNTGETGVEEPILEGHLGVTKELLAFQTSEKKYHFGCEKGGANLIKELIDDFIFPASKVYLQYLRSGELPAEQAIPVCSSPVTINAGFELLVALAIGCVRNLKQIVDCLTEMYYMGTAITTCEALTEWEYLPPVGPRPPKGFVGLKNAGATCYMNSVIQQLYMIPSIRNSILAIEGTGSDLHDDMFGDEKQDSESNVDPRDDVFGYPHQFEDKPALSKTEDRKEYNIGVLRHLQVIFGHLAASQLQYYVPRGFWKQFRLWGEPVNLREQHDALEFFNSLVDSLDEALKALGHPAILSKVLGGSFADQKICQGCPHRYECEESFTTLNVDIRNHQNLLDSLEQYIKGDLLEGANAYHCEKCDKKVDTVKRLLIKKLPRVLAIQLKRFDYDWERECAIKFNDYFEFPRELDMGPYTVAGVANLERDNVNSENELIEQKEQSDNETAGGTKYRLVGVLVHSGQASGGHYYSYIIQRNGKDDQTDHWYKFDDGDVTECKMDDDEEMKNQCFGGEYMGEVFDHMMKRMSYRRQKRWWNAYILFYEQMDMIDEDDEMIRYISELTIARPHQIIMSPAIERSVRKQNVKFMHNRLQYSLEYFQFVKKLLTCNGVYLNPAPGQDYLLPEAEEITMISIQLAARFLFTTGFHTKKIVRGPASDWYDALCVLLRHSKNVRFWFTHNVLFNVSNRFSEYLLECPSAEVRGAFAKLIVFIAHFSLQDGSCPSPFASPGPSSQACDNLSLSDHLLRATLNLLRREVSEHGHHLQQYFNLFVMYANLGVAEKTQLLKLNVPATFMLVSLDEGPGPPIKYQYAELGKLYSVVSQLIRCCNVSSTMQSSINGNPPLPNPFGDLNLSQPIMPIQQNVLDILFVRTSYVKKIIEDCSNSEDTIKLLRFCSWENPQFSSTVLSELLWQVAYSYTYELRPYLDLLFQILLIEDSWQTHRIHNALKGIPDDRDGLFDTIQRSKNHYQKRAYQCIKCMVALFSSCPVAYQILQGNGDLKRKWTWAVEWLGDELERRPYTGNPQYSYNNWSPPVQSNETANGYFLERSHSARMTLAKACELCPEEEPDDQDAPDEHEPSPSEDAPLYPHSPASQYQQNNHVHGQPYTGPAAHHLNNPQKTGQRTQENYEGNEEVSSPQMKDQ
Method in brief: (§1)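 HEK293T lysate (495 µg per sample, in Tris/CHAPS/IGEPAL buffer with protease inhibitors) was exposed in triplicate for 3 h to fragment at 200 µM or to vehicle, then to Biotin-Ahx-Ub-VS at 0.5 µM final for 1 h. Labelled DUBs were enriched on NeutrAvidin, digested with LysC and trypsin, and analysed by diaPASEF LC-MS/MS. Spectronaut label-free quantities were normalised to the global median, and values are average log2 ratios of fragment over vehicle from an unpaired t-test. Only proteins with ≥2 unique peptides were used.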

UniProt P51784 = biological target: UniProt P51784
Sequence of UniProt P51784 (P51784 whole entry): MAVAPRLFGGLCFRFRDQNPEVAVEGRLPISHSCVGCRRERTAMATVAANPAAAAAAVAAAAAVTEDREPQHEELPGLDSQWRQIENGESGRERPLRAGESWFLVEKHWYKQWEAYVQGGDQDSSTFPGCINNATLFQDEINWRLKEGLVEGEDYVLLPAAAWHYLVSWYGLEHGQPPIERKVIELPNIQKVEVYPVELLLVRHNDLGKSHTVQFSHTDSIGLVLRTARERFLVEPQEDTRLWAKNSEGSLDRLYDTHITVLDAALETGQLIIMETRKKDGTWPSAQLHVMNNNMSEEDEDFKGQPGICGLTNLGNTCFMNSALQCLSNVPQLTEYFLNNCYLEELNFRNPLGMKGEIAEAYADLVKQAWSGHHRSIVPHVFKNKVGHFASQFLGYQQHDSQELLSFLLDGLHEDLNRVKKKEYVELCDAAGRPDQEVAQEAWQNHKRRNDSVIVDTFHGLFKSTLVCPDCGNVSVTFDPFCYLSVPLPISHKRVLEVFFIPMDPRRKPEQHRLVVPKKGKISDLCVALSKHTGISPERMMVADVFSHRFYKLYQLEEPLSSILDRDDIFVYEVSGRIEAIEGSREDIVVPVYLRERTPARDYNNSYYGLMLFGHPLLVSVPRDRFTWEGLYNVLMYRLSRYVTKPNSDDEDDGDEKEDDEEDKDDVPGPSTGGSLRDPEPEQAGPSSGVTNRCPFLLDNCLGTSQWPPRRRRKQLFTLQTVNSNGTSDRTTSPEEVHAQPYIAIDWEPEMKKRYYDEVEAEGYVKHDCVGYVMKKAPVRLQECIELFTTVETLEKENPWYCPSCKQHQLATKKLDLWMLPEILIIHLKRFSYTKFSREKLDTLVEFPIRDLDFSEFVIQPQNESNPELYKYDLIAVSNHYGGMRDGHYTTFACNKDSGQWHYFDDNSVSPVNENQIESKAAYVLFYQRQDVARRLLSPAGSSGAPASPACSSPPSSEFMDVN
Method in brief: as §1

UniProt Q5T2D3 = biological target: T1, UniProt Q5T2D3
T1 sequence (whole entry): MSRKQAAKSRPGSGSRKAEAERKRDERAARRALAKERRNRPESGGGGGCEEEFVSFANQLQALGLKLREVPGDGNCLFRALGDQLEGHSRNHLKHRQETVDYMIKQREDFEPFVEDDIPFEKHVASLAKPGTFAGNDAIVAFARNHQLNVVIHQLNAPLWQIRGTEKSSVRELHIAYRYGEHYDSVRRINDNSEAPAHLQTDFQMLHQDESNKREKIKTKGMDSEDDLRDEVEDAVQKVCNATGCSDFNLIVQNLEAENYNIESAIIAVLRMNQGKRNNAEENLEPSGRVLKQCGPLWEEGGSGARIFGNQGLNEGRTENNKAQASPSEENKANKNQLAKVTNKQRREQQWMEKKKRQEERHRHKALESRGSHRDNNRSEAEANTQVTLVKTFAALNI
Method in brief: as §1

UniProt Q8TE49 = biological target: T2, UniProt Q8TE49
T2 sequence (whole entry): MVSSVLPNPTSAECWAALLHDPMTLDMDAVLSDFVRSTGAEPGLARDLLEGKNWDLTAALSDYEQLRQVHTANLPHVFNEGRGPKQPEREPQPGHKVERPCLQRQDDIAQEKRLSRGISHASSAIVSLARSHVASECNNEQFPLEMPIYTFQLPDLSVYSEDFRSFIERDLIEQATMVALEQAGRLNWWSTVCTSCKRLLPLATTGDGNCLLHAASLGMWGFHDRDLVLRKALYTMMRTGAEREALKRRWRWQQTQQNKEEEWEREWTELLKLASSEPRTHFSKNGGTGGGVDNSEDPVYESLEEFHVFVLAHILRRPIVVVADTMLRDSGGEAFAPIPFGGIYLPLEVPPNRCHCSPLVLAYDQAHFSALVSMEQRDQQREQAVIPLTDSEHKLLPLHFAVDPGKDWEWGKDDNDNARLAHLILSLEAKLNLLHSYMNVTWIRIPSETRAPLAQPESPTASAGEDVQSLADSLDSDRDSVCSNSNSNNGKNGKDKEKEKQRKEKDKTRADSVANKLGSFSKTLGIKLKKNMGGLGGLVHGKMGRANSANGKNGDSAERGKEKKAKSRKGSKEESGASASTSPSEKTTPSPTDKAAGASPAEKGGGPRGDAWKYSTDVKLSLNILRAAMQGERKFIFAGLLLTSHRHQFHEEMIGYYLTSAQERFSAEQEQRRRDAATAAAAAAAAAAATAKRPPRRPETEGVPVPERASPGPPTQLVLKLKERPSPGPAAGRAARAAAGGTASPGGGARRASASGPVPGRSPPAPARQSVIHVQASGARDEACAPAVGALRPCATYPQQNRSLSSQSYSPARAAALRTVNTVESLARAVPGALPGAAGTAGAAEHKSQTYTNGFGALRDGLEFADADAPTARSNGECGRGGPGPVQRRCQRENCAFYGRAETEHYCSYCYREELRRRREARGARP
Method in brief: as §1

UniProt Q9P2H5 = biological target: T3, UniProt Q9P2H5
T3 sequence (whole entry): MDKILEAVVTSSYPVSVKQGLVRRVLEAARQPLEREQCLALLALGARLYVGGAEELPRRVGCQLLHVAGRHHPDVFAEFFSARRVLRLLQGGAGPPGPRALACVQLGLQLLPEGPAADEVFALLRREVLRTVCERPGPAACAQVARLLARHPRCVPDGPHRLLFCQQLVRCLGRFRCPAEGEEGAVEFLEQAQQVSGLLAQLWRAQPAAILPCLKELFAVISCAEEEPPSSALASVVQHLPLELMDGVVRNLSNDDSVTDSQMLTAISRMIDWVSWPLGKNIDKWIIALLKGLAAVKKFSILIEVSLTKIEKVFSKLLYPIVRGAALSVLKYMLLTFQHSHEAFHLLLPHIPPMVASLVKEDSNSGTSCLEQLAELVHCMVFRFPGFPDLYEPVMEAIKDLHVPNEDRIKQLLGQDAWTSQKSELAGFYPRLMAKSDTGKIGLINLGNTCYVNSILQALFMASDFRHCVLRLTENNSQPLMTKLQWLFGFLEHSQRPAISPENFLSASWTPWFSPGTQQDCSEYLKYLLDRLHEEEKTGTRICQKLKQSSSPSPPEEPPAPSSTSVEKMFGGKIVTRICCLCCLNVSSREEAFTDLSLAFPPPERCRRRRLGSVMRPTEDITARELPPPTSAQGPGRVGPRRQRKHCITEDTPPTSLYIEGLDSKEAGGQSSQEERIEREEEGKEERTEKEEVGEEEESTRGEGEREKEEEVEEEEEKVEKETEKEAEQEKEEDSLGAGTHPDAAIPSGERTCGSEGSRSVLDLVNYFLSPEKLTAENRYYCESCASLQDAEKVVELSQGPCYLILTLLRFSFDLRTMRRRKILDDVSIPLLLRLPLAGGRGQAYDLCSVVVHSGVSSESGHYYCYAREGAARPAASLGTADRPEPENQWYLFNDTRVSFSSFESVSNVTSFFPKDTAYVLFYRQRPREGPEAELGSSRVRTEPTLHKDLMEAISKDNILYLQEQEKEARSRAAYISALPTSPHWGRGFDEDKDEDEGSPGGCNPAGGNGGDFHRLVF
Method in brief: as §1

UniProt Q9UGI0 = biological target: T4, UniProt Q9UGI0
T4 sequence (whole entry): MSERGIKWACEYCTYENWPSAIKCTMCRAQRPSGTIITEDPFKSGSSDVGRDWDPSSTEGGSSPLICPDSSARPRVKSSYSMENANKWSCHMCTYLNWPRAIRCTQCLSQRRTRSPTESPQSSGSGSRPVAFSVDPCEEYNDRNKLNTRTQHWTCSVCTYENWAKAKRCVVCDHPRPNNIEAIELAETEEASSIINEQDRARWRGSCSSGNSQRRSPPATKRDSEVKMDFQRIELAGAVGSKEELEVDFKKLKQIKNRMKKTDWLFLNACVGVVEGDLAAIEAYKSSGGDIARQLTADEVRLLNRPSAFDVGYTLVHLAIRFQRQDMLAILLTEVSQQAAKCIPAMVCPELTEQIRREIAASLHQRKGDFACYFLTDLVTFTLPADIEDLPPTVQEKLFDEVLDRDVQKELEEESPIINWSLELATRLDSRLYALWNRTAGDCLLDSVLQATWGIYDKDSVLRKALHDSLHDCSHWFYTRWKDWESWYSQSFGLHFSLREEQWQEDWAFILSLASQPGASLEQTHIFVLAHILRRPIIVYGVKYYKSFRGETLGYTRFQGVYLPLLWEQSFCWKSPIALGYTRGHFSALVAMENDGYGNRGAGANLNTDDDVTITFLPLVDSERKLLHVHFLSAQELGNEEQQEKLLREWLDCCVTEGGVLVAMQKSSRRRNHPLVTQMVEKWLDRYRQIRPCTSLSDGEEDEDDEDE
Method in brief: as §1

YOD1 = biological target: T5, YOD1 (UniProt Q5VVQ6)
T5 sequence (whole entry): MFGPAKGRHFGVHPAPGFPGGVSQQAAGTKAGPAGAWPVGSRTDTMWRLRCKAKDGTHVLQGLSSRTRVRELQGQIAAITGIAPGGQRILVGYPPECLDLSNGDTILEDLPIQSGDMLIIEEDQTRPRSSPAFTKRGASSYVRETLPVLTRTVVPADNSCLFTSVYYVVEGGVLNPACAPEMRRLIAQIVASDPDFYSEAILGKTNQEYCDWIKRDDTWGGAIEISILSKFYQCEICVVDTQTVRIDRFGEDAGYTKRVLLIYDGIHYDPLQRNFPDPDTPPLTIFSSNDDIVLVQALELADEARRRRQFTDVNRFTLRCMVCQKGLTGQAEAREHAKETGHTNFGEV
Method in brief: as §1

Row | SMILES | log2 ratio of Biotin-Ahx-Ub-VS probe labelling (UniProt O00507) | log2 ratio of Biotin-Ahx-Ub-VS probe labelling (UniProt P51784) | log2 ratio of Biotin-Ahx-Ub-VS probe labelling (UniProt Q5T2D3) | log2 ratio of Biotin-Ahx-Ub-VS probe labelling (UniProt Q8TE49) | log2 ratio of Biotin-Ahx-Ub-VS probe labelling (UniProt Q9P2H5) | log2 ratio of Biotin-Ahx-Ub-VS probe labelling (UniProt Q9UGI0) | log2 ratio of Biotin-Ahx-Ub-VS probe labelling (YOD1)
1 | CCN1C(=O)C2CN(C(=O)CCl)CCN2C1=O (stereo not drawn) | 0.428 | 0.0433 | -0.0669 | -0.958 | -0.223 | 0.112 | 0.177
2 | Cl.O=C(CCl)N1CCN(Cc2ccccc2)CC1 | -0.496 | 0.0203 | -0.213 | -0.391 | 0.0502 | -0.536 | -0.381
3 | CC(NC(=O)CCl)c1csc(-c2ccccc2)n1.Cl (stereo not drawn) | -0.472 | -0.138 | -0.671 | -1.08 (active) | -0.482 | -0.494 | -0.459
4 | CC(NC(=O)CCl)c1ccc2[nH]ncc2c1 (stereo not drawn) | -0.939 | -0.173 | -0.26 | -1.1 (active) | -0.0706 | -0.756 | -0.629
5 | O=C(CCl)N1CCN2C(=O)CCC2C1 (stereo not drawn) | 0.162 | 0.195 | -0.286 | -0.3 | -0.168 | -0.382 | 0.182
6 | O=C(CCl)NC1CCS(=O)(=O)c2ccccc21 (stereo not drawn) | -0.00358 | -0.174 | -0.342 | -1.2 (active) | -0.644 | -0.564 | 0.0479
7 | O=C(CCl)N[C@H]1CC[C@@H](CO)CC1 | -0.725 | -0.788 | -0.746 | -1.32 (active) | -0.775 | -0.944 | -0.784
8 | CCN(Cc1ccc(C#N)cc1F)C(=O)CCl | -0.396 | -0.331 | -0.313 | -0.525 | -0.207 | -1.27 (active) | -0.251
9 | O=C(O)C1Cc2ccccc2CN1C(=O)CCl (stereo not drawn) | -0.298 | -0.0646 | -0.268 | -0.664 | -0.394 | -0.642 | -0.0629
10 | O=C(CCl)NC1CCC2(CC1)OCCO2 | -0.379 | -0.104 | -0.473 | -0.565 | -0.399 | -0.544 | -0.297
11 | CC(=O)C1CCCCN1C(=O)CCl (stereo not drawn) | 0.17 | 0.028 | -0.0455 | -0.492 | -0.14 | 0.121 | -0.0382
12 | O=C(CCl)N1CCCC2CCCCC21 (stereo not drawn) | -0.0343 | 0.035 | -0.0557 | -0.126 | -0.193 | -0.134 | 0.0864
13 | CC(NC(=O)CCl)c1cccc(Cl)c1 (stereo not drawn) | -0.176 | -0.0638 | -0.271 | -0.632 | -0.25 | -1.18 (active) | -0.167
14 | Cl.O=C(CCl)N1CCC(n2nc3ccccc3n2)CC1 | -0.531 | -0.268 | -0.193 | -0.712 | -0.415 | -0.422 | -0.0827
15 | Cc1cccc2nc(CCNC(=O)CCl)cn12.Cl | -0.595 | -0.113 | -0.351 | -0.764 | -0.327 | -0.846 | -0.336
16 | O=C(CCl)NCc1cccc(F)c1 | 0.176 | -0.104 | -0.0819 | -0.349 | 0.0328 | -0.684 | -0.0324
17 | Cc1cccnc1NC(=O)C1CCN(C(=O)CCl)CC1.Cl | -0.282 | -0.0141 | -0.408 | -0.254 | -0.348 | -0.465 | -0.214
18 | O=C(CCl)N1CCC(=C(F)CO)C1 | 0.605 | 0.155 | 0.0125 | -0.47 | -0.115 | -0.16 | 0.406
19 | O=C(CCl)NCc1noc(C2CC2)n1 | -0.504 | 0.0106 | -0.464 | -0.385 | -0.13 | -0.133 | -0.415
